# Measurements: ChEMBL document CHEMBL1157539, “Thousands of chemical starting points for antimalarial lead identification” (Nature, 2010)
# Test system: Plasmodium falciparum
# Assay: GSK_TCMDC: Inhibition of Plasmodium falciparum Dd2 in whole red blood cells, using parasite LDH activity as an index of growth. Test compounds present at 2uM
# Format: functional
row,Structure (SMILES),Inhibition
1,CC(C)Nc1ccc(Nc2ccnc3cc4ccccc4cc23)cc1,81%
2,O=C(O)C(F)(F)F.O=C1OC2(CCN(Cc3cccc(-c4ncc[nH]4)c3)CC2)CN1CCNCc1ccccc1,0%
3,CC(C)C[C@H](Nc1ccc(C#N)c2ccccc12)C(=O)NC(C)(C)C12CC3CC(CC(C3)C1)C2.O=C(O)C(F)(F)F,30%
4,O=C(NCCN1CCCCC1)c1ccc(CNC(=O)c2ccc(O)c(-c3ccc(Cl)c(Cl)c3)c2)cc1,68%
5,Cc1ccc(CN2CCN(c3cc4c(cc3Cl)CCN4C(=O)Cc3ccc(NC(=O)c4ccc(C(F)(F)F)cc4)cc3)CC2)cc1,0%
6,COc1ccc2c(ccc3c2ncc2c(=O)n(-c4ccccc4)[nH]c23)c1,92%
7,Cc1ccnc(NC(c2cccc(OCc3ccccc3)c2)c2ccc3cccnc3c2O)c1 (stereo not drawn),88%
8,CN1CCN(c2nc(NCCc3ccc(O)cc3)nc(NCc3ccccc3-c3ccc(C(F)(F)F)cc3)n2)CC1,82%
9,CC(CCCCOCCc1ccccc1)NCC(O)c1cc(Cl)c(N)c(Cl)c1 (stereo not drawn),95%
10,CN(C)c1ccc(-c2csc(C(=O)NCC3CCN(CCC(C)(C)C)C3)c2)cc1.O=C(O)C(F)(F)F (stereo not drawn),16%
11,CCc1c(CCNCCCCCCNCCc2ccc(OC)c(OC)c2C)ccc(OC)c1OC.Cl,1%
12,CC(C)(CNC(=O)C1CCN(CCOc2ccc(Cl)cc2)CC1)c1nc(-c2ccc(Cl)c(O)c2)c(-c2ccncc2)[nH]1.Cl,5%
13,O=C(C=Cc1ccc(Cl)c(Cl)c1)NCCCCCN1CCCC(CCCNC(=O)/C=C/c2ccccc2)C1 (stereo not drawn),12%
